Compounds with a hit are over-represented: about 4.7% of the library has one in this group of screens.
Cav3 T inh: blocks human Cav3.2 T-type calcium channel. O95180. Cav3.2-expressing cells, Fluo-4 calcium fluorescence FDSS; hits give low values. B-score at 10 µM. 100,000 tested, 4% active;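 active = single-dose well whose peak fluorescence ratio is a statistical outlier from its plate by either plate-standardised score or position-corrected B-score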
PLK1 inh: inhibitors of human PLK1 kinase; AID 619; recombinant PLK1 kinase, TR-FRET peptide phosphorylation; 97,000 tested, 0.53% active; inhibition, % at 10 µM; P53350;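 active = inhibition of 50% or more in the single-concentration screen; inactive = inhibition below 50%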;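 also: 0% = DMSO max control and 100% = H-89 dihydrochloride min control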
Pyk2 oligo antag: blocks oligomerization of human Pyk2 in cells; Q14289; Q293 cells, Pyk2 FERM NanoBiT luminescence; hits give low values; z-score (the deposit names both 25 µM and 10 µM); 99,000 tested, 0.83% active;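 active = Z-score of -3 or lower, scaled per plate to the spread of control and sample wells; inactive = z-score above -3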;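 also: negative z-score means lost luminescence so less FERM oligomerization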
DAT uptake mod: modulates human dopamine transporter uptake under cocaine; LLC-PK1 hDAT cells, [14C]-dopamine uptake with cocaine IC80; actives deviate in either direction; AID 449768; Q01959; B-score at 10 µM; 110,000 tested, 1.3% active;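 active = Z score or B-score, a plate-position-corrected score, falls beyond the plate's 99.7% confidence bounds, in either direction; inactive = both scores lie inside the 99.7% bounds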;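 also: scored against the spread of the other compound wells on the same plate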
Plk1 PBD FP: inhibitors of human Plk1 polo box domain binding | P53350 | Plk1 PBD phosphopeptide binding, fluorescence polarization | inhibition, %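 (tested at about 20 µM)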 | 97,000 tested, 0.13% active; in the data active = inhibition above about 34%, passing the limit was not always enough
sdo1 growth: restores growth of sdo1-depleted yeast. S. cerevisiae sdo1-depleted JHY4D growth rescue, OD600 30 h; hits give high values; pdr5 snq2 efflux-pump mutant strain. 140,000 tested, 0.21% active. z-score at 10 µM;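 active = z-score above 3 at both the 24 hr and the 30 hr optical density reads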;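 also: z-score against mean and SD of all compound wells on the same plate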
Starred values were filed as active, the others as inactive; x = no result given.

SMILES	Cav3 T inh	PLK1 inh	Pyk2 oligo antag	DAT uptake mod	Plk1 PBD FP	sdo1 growth
O=C(O)CNC(=O)c1nc(-c2ccccc2)n(-c2ccccc2)n1	x	x	x	x	x	-0.1
CCOc1ccc(CCNC(=O)CCn2cccc2)cc1OCC	0.018	2	-0.28	-4.3*	19	0.84
C=C(C)c1cccc(C(C)(C)NC(=O)N2CCN(CC(N)=O)CC2)c1	x	-13	0.93	0.95*	-17	1.5
O=C([C@H](O)c1ccccc1)N1CCC[C@H]1CO	x	x	x	x	x	1.2
O=C(CCc1nc2ccccc2c(=O)[nH]1)OCc1ccc(Cl)cc1Cl	x	x	x	x	x	-1.4
COC(=O)C1=C[C@@H](C(=O)OC)[C@@H]2C3=C(C(=O)[C@]2(CC(C)C)NC(=O)c2ccccc2)[C@H](C)n2c(=O)n(-c4ccccc4)c(=O)n2[C@@H]3C1	-0.25	x	x	-2.5*	x	x
COc1ccc(/C=N/NC(=O)COc2ccc(Cl)cc2Cl)cc1Cn1nc(C)cc1C	x	x	x	x	x	0.3
CCN(CC)C(=O)Cn1c(=O)c2ccccc2n2c(=S)sc(-c3cccc(C)c3)c12	x	x	x	x	x	-0.09
COc1ccccc1N1CCN(C(=O)c2cc3n(n2)C(C(F)(F)F)CC(c2ccco2)N3)CC1 (stereo not given)	-2.3	x	0.35	0.79	x	0.15
CCOc1ccc(CC(=O)NNC(=S)Nc2ccccc2)cc1Br	-7.4*	-4	0.76	2	17	-0.67
CC(=O)NS(=O)(=O)c1ccc(NC(=O)COc2ccc(C(=O)c3ccccc3)cc2)cc1	x	x	1.3	x	x	1.1
COc1ccc(CNC(=O)C2CC(c3ccc(OC)cc3)=NO2)cc1 (stereo not given)	-2.6	-6	1.6	-3.4*	-23	-0.19
OCC[C@@H]1C[C@H](O)[C@@H](O)[C@]2(CCCO2)O1	-0.075	x	x	-0.0049	x	x
COc1cccc(NC(=O)CSc2nnc(-c3ccc(C)cc3)o2)c1	-0.11	-5	x	-1	18	-2
CCOC(=O)CSc1nc(C2CC2)cc(-c2ccc(F)cc2)c1C#N	-3.5	-4	-3.3*	-0.19	-40	-0.26
COc1cc2c(cc1NC(=O)C(c1ccccc1)c1ccccc1)CCCC2	-6*	0	-1.6	-0.015	-8	-0.52
Cc1c([N+](=O)[O-])cc(C(=O)Nc2ccc(Cc3ccncc3)cc2)cc1[N+](=O)[O-]	x	x	x	x	x	-1.3
CC1(C)CC(=O)C2=C(C1)Nc1cc3c(cc1C2c1ccc(F)cc1)OCO3 (stereo not given)	0.64	-13	-0.13	-0.2	-3	-1.1
Cc1cc2ncn(-c3ncnc4sc5c(c34)CCC(C)C5)c2cc1C (stereo not given)	x	-12	-0.24	x	-10	-1.7
CC(=O)c1ccc(NC(=S)N2CC(C)CC(C)C2)cc1 (stereo not given)	x	x	x	x	x	-0.29
COc1cccc(CNc2ccc(Br)cn2)c1O	-6.5*	-3	-1.1	0.16	35	-1.2
c1ccc(CN2c3ccccc3-c3nc4ccccc4n3C2c2ccccn2)cc1 (stereo not given)	-6.6*	-7	-2.1	-0.039	-13	-1.5
N#CC1=C(N)NC(SCC(=O)Nc2ccc(Br)cc2)=C(C#N)C12CCCCC2	-6.5*	-2	-1.6	-1.8	-8	0.38
COc1ccc(Cl)cc1N1C(=O)/C(=C\c2sccc2C)N=C1SCC(=O)NC1CC1	-6.2*	-9	-2.6	-0.72	0	-0.53
Cc1ccc(C(C)C)c(OCC(=O)c2c(O)c3ccccc3oc2=O)c1	-7.6*	-18	0.4	0.35	-24	x
SMILES	Cav3 T inh	PLK1 inh	Pyk2 oligo antag	DAT uptake mod	Plk1 PBD FP	sdo1 growth
COc1ccc(C2/C=C\CN(Cc3ccc(N(C)C)cc3)CC(=O)N2Cc2ccc(F)cc2)cc1 (stereo not given)	-0.35	x	x	-0.31	x	x
CCn1c(CCNC(=O)c2cccs2)nnc1SCC(=O)Nc1nc(-c2ccccc2)cs1	-7.5*	0	-3	-0.53	-21	0.09
CC(C)N(CCNS(=O)(=O)c1ccc(Cl)cc1)C(C)C	0.044	-12	0.36	3*	-12	0.47
O=C(Nc1ccccc1C(=O)NC(Cc1ccccc1)C(=O)NC1CCCCC1)c1ccccc1 (stereo not given)	x	x	x	x	x	-0.89
O=C(O)Cn1nnc(-c2cccs2)n1	x	-12	1.5	x	-27	1.5
CC(Oc1ccccc1)C(=O)Nc1cccc(-c2nc3ccccc3[nH]2)c1 (stereo not given)	-4.6*	3	-1.1	-0.019	20	-1.5
O=C(NCc1ccco1)c1ccccc1Nc1ccc(F)cc1	-6*	4	1	0.24	-3	-1.4
N#CC(c1cccc(Cl)c1)c1ncc(C(F)(F)F)cc1Cl (stereo not given)	-1.4	-10	-1.4	-0.63	-15	0.37
O=C(CSC(=S)N1CCCCC1)Nc1nc(-c2ccccc2)c(-c2ccccc2)o1	-4*	-12	-0.18	1	-11	-0.8
CCN(CCNC(=O)CS(=O)(=O)Cc1nc(-c2cccc(OC)c2)oc1C)c1ccccc1	-9*	-4	2.4	-0.044	0	-1.5
COc1ccc([N+](=O)[O-])cc1N(CC(=O)NCC1CCCO1)S(C)(=O)=O (stereo not given)	x	x	x	x	x	0.74
O=C(Nc1ccccc1C(F)(F)F)c1cc2ncc(CCCl)cn2n1	x	x	x	x	x	-0.35
COc1ccc(CNC(=O)COC(=O)CC2CCCC2)cc1	x	x	x	x	x	-1.1
O=C(Nc1ccn(Cc2ccccc2F)n1)c1ccc(COc2cc(Cl)ccc2Cl)o1	-4.9*	-11	-0.56	0.29	-9	-1.7
Cc1cc(C)cc(NC(=O)C2CCCN2/C=C/C(=O)C(F)(F)F)c1 (stereo not given)	x	x	x	x	x	0.33
COc1cccc(/C=C/C(=O)Nc2ccc(OC)nc2)c1	x	x	0.9	x	x	-0.57
O=C(c1cc2sccc2n1Cc1ccc(F)cc1)N1CCCc2ccccc21	-3.8*	-5	-2.1	0.25	3	-2
CS/C(=N\S(=O)(=O)c1cccs1)Nc1ccc(Br)cc1F	x	x	x	x	x	-0.26
COc1ccc(COc2cc(-c3cccc(OC)c3)nc3ccc(NC(=O)c4ccc(OC)cc4)cc23)cc1	0.17	x	x	-0.4	x	-0.59
O=C(c1ccc2c(c1)OCO2)N1CCN=C1SCc1ccccc1	-5.4*	x	x	0.79	x	0.23
COc1ccc(Cl)cc1N(CC(=O)NC(C)(C)C)S(=O)(=O)c1ccc(C)c([N+](=O)[O-])c1	x	x	x	x	x	-0.2
COc1ccc2nc(N/C(N)=N/C(=S)Nc3cccc(C)c3)nc(C)c2c1	-1.4	-5	-1	-0.87	-13	-2.6
CN(Cc1cccc(Cl)c1Cl)c1ccc(S(=O)(=O)N2CCCCC2)cc1[N+](=O)[O-]	x	x	x	x	x	-0.32
Cc1cccc(C(=O)N/N=C/c2cc(Br)c(Br)o2)c1	x	x	x	x	x	-0.86
O=C(NC(=S)NCCC1=CCCCC1)c1cncc(Br)c1	x	x	x	x	x	-1.3
Cc1ccc(NC(=O)CS(=O)CC(=O)Nc2ccc3c(c2)OCO3)cc1Cl (stereo not given)	-3.3	-3	1.2	-7.6*	-4	-1.5
